# Measured values as given in PubChem BioAssay (NCATS).
# Inconclusive results are not listed. Where a call stands in place of a potency, no number is given. Calls of active or inactive are those of the source. Unless noted, calls follow the shape of the dose curve; as a rule, active = well fitted curve in the direction sought with a large enough effect; inconclusive = small, poorly fitted or top-dose-only effect, or another doubt; inactive = no such curve, though single readings can be large; an effect the other way counts as inactive or inconclusive.
# Experiments:
# [1] = target: Cytochrome P450 3A4 (Homo sapiens) (UniProt P08684); test: qHTS Assay for Inhibitors and Substrates of Cytochrome P450 3A4 (AID 884); also: nearly all actives have a fitted effect of over 50% in size
# In short: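 20 nM human CYP3A4 with 25 uM Luciferin-PPXE (at KM) in 200 mM KPO4, preincubated 10 min with compound; NADPH regeneration started a 60 min RT reaction. Luciferin detected by luminescence, normalized to 57 uM ketoconazole as full inhibition.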
# [2] = Confirmation and Secondary Assay for Modulators of Hemoglobin Beta Chain Splicing at IVS2 654 locus (AID 910)
# In short: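 HeLa cells stably carrying EGFP interrupted by mutant beta-globin IVS2-654 intron (CMV-driven) were treated with compound for 2 days at 37C; corrected splicing was scored as total peak GFP intensity per well (488 nm excitation, 500-520 nm emission).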
# [3] = Confirmation and Secondary Assay for Modulators of Hemoglobin Beta Chain Splicing at IVS2 705 locus (AID 930);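 also: HeLa cells stably expressing the EGFP-705 splicing reporter; GFP fluorescence per well restored by corrected splicing of the IVS2-705 intron in EGFP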
# In short: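 HeLa cells stably carrying EGFP interrupted by mutant beta-globin intron 2 (IVS2-705) treated 2 days at 37C with compound; 500 nM antisense PNA as control. Correct splicing read as total peak GFP intensity per well by laser-scanning cytometry.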
# [4] = qHTS Assay for Lipid Storage Modulators (AID 1519; calls by dose curve); settings: Drosophila S3 cells, BODIPY lipid droplet/cell ratio, laser cytometry, cells loaded with oleic acid; for activity change, negative = inhibition: at 57.5 µM (top of the series)
# In short: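 Cells seeded at 5,000 per well were treated with compounds over a concentration series and loaded with oleic acid (400 uM, as added). Lipid droplet fluorescence (488 nm excitation, 500-530 nm channel) was read by laser-scanning cytometry and normalized to 20 uM Triacsin C.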
# [5] = target: Ubiquitin carboxyl-terminal hydrolase 1 (Homo sapiens) (UniProt O94782); test: Inhibitors of USP1/UAF1: Pilot qHTS (AID 504865);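 also: rhodamine fluorescence freed from ubiquitin-rhodamine substrate followed over time; top concentration of the series differs between compounds; nearly all actives have a fitted effect of over 35% in size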
# In short: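 USP1/UAF1 complex (1nM) preincubated with compound 15 min at room temperature, then Ub-Rho substrate (150nM final) added. Fluorescence read kinetically at 480/540 nm, 6 reads every 60 seconds. Buffer: 50mM HEPES pH 7.8, 0.5mM EDTA, 0.1 mg/ml BSA, 1mM TCEP, 0.01% Tween-20.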
# [6] = measured here: cell count channel max response
# [7] = measured here: lipid channel max response
# Cytochrome P450 3A4 (Homo sapiens), sequence (P08684 whole entry, looked up): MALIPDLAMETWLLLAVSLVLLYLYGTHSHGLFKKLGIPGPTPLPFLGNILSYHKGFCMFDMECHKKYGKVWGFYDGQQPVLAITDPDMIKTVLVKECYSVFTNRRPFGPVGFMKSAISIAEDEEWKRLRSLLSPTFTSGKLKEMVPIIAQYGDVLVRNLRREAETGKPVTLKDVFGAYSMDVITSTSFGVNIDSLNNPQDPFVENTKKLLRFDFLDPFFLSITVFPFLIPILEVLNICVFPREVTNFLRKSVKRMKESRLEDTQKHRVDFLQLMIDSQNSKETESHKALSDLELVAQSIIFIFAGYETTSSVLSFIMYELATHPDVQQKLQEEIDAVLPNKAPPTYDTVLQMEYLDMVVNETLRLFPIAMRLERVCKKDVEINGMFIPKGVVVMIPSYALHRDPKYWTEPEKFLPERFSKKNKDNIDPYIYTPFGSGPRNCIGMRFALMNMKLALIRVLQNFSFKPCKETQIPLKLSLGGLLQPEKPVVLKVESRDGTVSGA
# Ubiquitin carboxyl-terminal hydrolase 1 (Homo sapiens), sequence (O94782 whole entry, looked up): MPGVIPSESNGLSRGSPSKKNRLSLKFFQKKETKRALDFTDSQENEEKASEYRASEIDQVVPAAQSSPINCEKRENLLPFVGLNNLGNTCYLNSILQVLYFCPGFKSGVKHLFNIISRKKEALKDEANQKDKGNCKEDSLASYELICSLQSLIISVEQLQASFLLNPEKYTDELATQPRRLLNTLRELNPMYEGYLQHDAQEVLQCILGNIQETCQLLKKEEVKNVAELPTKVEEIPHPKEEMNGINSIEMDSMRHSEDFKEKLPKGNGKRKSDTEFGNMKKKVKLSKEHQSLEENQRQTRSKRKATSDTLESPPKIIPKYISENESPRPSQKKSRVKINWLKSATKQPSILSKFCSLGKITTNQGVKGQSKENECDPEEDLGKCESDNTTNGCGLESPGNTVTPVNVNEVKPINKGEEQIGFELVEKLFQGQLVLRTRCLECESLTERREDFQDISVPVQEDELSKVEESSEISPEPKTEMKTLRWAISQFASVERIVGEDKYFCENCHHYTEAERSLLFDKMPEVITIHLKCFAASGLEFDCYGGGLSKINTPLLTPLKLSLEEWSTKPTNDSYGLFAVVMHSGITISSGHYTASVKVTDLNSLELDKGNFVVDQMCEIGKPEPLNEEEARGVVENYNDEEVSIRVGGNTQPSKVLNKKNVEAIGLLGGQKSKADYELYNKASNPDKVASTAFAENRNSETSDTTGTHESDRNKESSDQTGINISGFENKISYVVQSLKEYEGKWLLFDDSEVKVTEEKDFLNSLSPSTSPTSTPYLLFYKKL
SMILES,Potency [1],Potency [2],Potency [3],"activity change, negative = inhibition [4]","max response [4, 6]","max response [4, 7]",Potency [5]
NCCC(O)C(=O)NC1C[C@@H](N)[C@H](O[C@@H]2OC(CN)C(O)C(O)C2O)C(O)[C@H]1O[C@H]1OC(CO)C(O)C(N)C1O (some centres not stated),inactive,inactive,inactive,7.58% (inactive),23.7%,35.1%,inactive
O=C(O)c1ccc2c(c1)OCO2,inactive,inactive,inactive,6.55% (inactive),14.4%,22.7%,inactive
CC(=O)OC1CC[C@@]2(C)C(CC[C@@]3(C)C2CC=C2C4CC(C)(C)CC[C@]4(C(=O)O)CC[C@@]23C)C1(C)C (some centres not stated),inactive,inactive,inactive,9.65% (inactive),12.5%,29%,inactive
CC(C(=O)O)C1CCC2C3CC=C4CC(O)CC[C@@]4(C)C3CC[C@]12C (some centres not stated),inactive,inactive,inactive,4.4% (inactive),6.91%,12.2%,inactive
CC1CC[C@@]2(OC1)OC1CC3C4CC=C5CC(O)CC[C@@]5(C)C4CC[C@]3(C)C1C2C (some centres not stated),inactive,inactive,inactive,5.92% (inactive),10.1%,19%,inactive
NC(=O)c1ccc[n+]([C@@H]2OC(COP(=O)([O-])OP(=O)(O)OCC3OC(n4cnc5c(N)ncnc54)C(OP(=O)(O)O)C3O)C(O)C2O)c1 (some centres not stated),inactive,inactive,inactive,5.09% (inactive),9.14%,18.1%,inactive
CCCCCCCCCCCCCc1ccco1,inactive,inactive,inactive,1.58% (inactive),-6.07%,3.51%,inactive
CC(=O)OC1CCC2(O)CC1(C)CCC1C2CC1(C)C (configuration not stated),inactive,inactive,inactive,0.291% (inactive),16.4%,18.1%,inactive
COC1C(O)C(CO)OC1n1cnc2c(=O)[nH]c(N)nc21 (configuration not stated),inactive,inactive,inactive,5.46% (inactive),13.5%,20.7%,inactive
Nc1nc2c([nH]c(=S)n2C2OC(CO)C(O)C2O)c(=O)[nH]1 (configuration not stated),inactive,inactive,inactive,2.15% (inactive),0.955%,15.7%,inactive
O=c1oc2ccccc2cc1O,inactive,inactive,inactive,6.16% (inactive),4.09%,13.1%,inactive
COc1ccc2c(C)cc(=O)oc2c1,inactive,inactive,inactive,8.28% (inactive),31.7%,42.1%,inactive
CC(CCC(=O)O)C1CCC2C3CC(O)[C@@H]4CC(O)CC[C@]4(C)C3CC[C@@]12C (some centres not stated),inactive,inactive,inactive,6.93% (inactive),12.9%,20.4%,inactive
CC1CC[C@]2(CO)CC[C@]3(C)C(=CCC4[C@@]5(C)CCC(O)C(C)(C)C5CC[C@@]43C)C2C1C (some centres not stated),inactive,inactive,inactive,6.23% (inactive),4.46%,20%,inactive
COc1c2ccccc2nc2occc12,inactive,inactive,inactive,9.64% (inactive),24.3%,38.1%,inactive
CCOc1ccc(C(=O)c2ccc(OC)c(O)c2O)cc1,inactive,inactive,inactive,7.45% (inactive),6.67%,16.2%,inactive
Nc1nc2c(nc(Cl)n2C2OC(CO)C(O)C2O)c(=O)[nH]1 (configuration not stated),inactive,inactive,inactive,3.5% (inactive),20%,24.4%,inactive
Nc1nc2c(nc(Br)n2C2CC(O)C(CO)O2)c(=O)[nH]1 (configuration not stated),inactive,inactive,inactive,3.88% (inactive),4.93%,9.77%,inactive
CO[C@]1(NC(=O)C(C(=O)O)c2ccc(O)cc2)C(=O)N2C(C(=O)O)=C(CSc3nnnn3C)COC21 (some centres not stated),inactive,inactive,inactive,9.58% (inactive),18.1%,35.5%,inactive
COc1cc(/C=C/C(=O)O)cc(OC)c1OC,inactive,inactive,inactive,3.87% (inactive),9.64%,14.9%,inactive
CCCCCCCCCCCCC(C(=O)O)C(C)C(=O)O (configuration not stated),inactive,inactive,inactive,4.67% (inactive),6.54%,14%,inactive
